The target in assay [1] is Aryl hydrocarbon receptor (Homo sapiens) (UniProt P35869). Kind of assay: qHTS assay to identify small molecule that activate the aryl hydrocarbon receptor (AhR) signaling pathway (AID 743085). Further: nearly all actives have a fitted effect of over 15% in size. Further: potency means the concentration at half of the fitted maximal effect.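 On activation: HG2L7.5c1 human HepG2 liver cells with stably integrated DRE-driven firefly reporter; series mostly up to about 70 µM.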 In outline: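 HepG2 cells (HG2L7.5c1) stably carrying a firefly luciferase reporter driven by 20 dioxin responsive elements were exposed to compound for 24 h at 37C after a 5 h settling period; luminescence rise (ONE-Glo) indicated activation.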
Sequence of Aryl hydrocarbon receptor (Homo sapiens) (P35869 whole entry, looked up): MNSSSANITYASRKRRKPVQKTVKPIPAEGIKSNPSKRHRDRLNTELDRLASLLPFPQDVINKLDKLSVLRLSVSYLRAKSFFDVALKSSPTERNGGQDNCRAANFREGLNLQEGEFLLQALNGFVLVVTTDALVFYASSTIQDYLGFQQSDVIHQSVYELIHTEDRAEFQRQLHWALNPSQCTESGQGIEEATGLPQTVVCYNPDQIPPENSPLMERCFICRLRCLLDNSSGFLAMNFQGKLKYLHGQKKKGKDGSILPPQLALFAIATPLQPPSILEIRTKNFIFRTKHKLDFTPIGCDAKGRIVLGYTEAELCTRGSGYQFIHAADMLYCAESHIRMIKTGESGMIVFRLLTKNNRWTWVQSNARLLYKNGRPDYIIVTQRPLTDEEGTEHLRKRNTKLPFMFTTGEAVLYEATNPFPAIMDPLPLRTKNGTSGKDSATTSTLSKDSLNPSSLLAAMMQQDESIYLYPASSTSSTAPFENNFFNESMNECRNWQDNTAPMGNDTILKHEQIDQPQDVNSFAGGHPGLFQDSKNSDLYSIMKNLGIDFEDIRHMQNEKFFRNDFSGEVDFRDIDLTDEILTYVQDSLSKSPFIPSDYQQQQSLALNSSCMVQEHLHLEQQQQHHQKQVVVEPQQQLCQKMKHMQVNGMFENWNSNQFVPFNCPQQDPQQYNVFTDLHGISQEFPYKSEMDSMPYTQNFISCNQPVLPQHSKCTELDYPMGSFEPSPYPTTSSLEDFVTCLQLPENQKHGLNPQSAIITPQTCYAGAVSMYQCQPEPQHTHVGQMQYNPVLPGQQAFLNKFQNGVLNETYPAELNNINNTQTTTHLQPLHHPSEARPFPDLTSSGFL
A general note: Quantitative high-throughput screening tests each substance at several concentrations.

The nature of assay [2]: qHTS assay to identify small molecule that activate the aryl hydrocarbon receptor (AhR) signaling pathway - cell viability counter screen (AID 743086).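 Further: HepG2 liver cells carrying the AhR DRE luciferase reporter; series mostly up to about 70 µM; nearly all actives have a fitted effect of over 45% in size.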 In outline: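 HepG2-AhR-luc (HG2L7.5c1) cells, 4000/well, were preincubated 5 h at 37C, exposed to compound in qHTS format for 24 hr at 37C, then given CellTiter-Fluor for 30 min; viability was read as fluorescence in the reporter wells.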

The target of assay [3] is Peroxisome proliferator-activated receptor gamma (Homo sapiens) (UniProt P37231). Kind of assay: qHTS assay to identify small molecule antagonists of the peroxisome proliferator-activated receptor gamma (PPARg) signaling pathway (AID 743191; calls by dose curve; further: series mostly up to about 63 µM; nearly all actives have a fitted effect of over 30% in size). The procedure, abridged: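 GeneBLAzer PPARg UAS-bla HEK293H cells carrying a UAS-driven beta-lactamase reporter were plated at 3000 cells/well, preincubated 5 h at 37C, then given compound for 17 h at 37C; LiveBLAzer B/G FRET substrate was read after 1 h at room temperature.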
Sequence of Peroxisome proliferator-activated receptor gamma (Homo sapiens) (P37231 whole entry, looked up): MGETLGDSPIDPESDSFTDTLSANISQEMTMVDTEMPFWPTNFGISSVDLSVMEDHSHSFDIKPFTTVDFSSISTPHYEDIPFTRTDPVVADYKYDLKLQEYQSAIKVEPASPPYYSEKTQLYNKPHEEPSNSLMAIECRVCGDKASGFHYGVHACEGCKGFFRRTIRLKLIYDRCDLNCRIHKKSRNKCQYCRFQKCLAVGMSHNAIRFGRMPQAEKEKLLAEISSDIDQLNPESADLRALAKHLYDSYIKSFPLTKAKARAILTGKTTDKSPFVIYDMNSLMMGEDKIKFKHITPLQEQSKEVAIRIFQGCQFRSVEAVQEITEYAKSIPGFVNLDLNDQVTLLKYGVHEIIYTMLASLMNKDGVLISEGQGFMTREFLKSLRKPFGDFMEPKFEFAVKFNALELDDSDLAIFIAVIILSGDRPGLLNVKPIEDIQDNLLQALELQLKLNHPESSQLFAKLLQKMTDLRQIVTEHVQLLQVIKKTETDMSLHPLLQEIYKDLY

The nature of assay [4]: qHTS assay to identify small molecule antagonists of the peroxisome proliferator-activated receptor gamma (PPARg) signaling pathway - cell viability counter screen (AID 743194). Further: nearly all actives have a fitted effect of over 55% in size. To be noted: Potency: co-treated with 50 nM rosiglitazone. The procedure, abridged: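 PPARg-UAS-bla HEK293H cells were plated, rested 5 h at 37 C, then treated with compounds plus rosiglitazone (50 nM final) for 17 h at 37 C; viability was then read by CellTiter-Glo luminescence after 30 min at room temperature.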

A short description of assay [5]: qHTS assay for small molecule agonists of the antioxidant response element (ARE) signaling pathway - cell viability counter screen (AID 743203; calls by dose curve; further: nearly all actives have a fitted effect of over 55% in size). In outline: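 HepG2 cells carrying ARE-driven beta-lactamase; 2,000 cells/well; 5 hrs plating; compound pinned from DMSO; 16 hrs 37C/5% CO2; CellTiter-Glo added; 30 min RT; luminescence.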
Assay [6] is described as follows: qHTS assay for small molecule activators of the heat shock response signaling pathway - cell viability counter screen (AID 743209). Further: nearly all actives have a fitted effect of over 50% in size. The procedure, abridged:
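Luminescence from CellTiter-Glo, added after the beta-lactamase FRET read, gave the viability signal. Cells were HSE-bla HeLa treated with DMSO-dissolved compounds for 5 h at 37 C following overnight plating.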

A short description of assay [7]: qHTS assay for small molecule activators of the heat shock response signaling pathway (AID 743210; active means well fitted activation curve with a large enough effect in the signal ratio in the repeat runs, with a control signal flat, not every such curve was filed as active; the % refers to the signal ratio;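 further: HeLa cells with beta-lactamase reporter driven by heat shock elements; series mostly up to about 63 µM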). The procedure, abridged: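 Reporter gene assay: HeLa cells stably bearing an HSE-bla construct, compound treatment 5 h at 37 C, LiveBLAzer substrate 2.5 h at RT, fluorescence intensity.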
A short description of assay [8]: qHTS assay to identify small molecule agonists of the peroxisome proliferator-activated receptor delta (PPARd) signaling pathway - cell viability counter screen (AID 743211). Further: nearly all actives have a fitted effect of over 55% in size. The procedure, abridged: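 PPARd-bla HEK293H cells (UAS-beta-lactamase reporter) were treated with compounds for 17 h at 37 C. Viability was then read in the same wells by CellTiter-Glo luminescence after 30 min at room temperature.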

A short description of assay [9]: qHTS assay to identify small molecule antagonists of the peroxisome proliferator-activated receptor delta (PPARd) signaling pathway - cell viability counter screen (AID 743213). Further: nearly all actives have a fitted effect of over 50% in size. In outline: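 In this counter screen, HEK293H cells carrying a UAS-beta-lactamase reporter are co-treated with test compounds and 300 nM L165041 (final) for 17 h at 37 C; cell viability is quantified by CellTiter-Glo luminescence.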

A short description of assay [10]: qHTS assay to identify small molecule agonists of the farnesoid-X-receptor (FXR) signaling pathway - cell viability counter screen (AID 743218). Further: nearly all actives have a fitted effect of over 45% in size. In outline:
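HEK 293T FXR-bla cells; 5 h pre-incubation, 16 h compound exposure at 37 C; LiveBLAzer substrate 2 h RT, then CellTiter-Glo 30 min RT, luminescence.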

Assay [11] in a line: qHTS assay to identify small molecule antagonists of the farnesoid-X-receptor (FXR) signaling pathway - cell viability counter screen (AID 743221; active means well fitted cell-killing curve with a large enough effect in the repeat runs, not every such curve was filed as active; further: nearly all actives have a fitted effect of over 50% in size). The procedure, abridged: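 FXR-UAS-bla HEK 293T cells were treated with test compounds plus chenodeoxycholic acid (50 uM final) for 16 h at 37 C. Cell viability in the same wells was then read as CellTiter-Glo luminescence after 30 min at room temperature.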

In assay [12] the target is Vitamin D3 receptor (Homo sapiens) (UniProt P11473). Kind of assay: qHTS assay to identify small molecule agonists of the vitamin D receptor (VDR) signaling pathway (AID 743222; calls by dose curve). The procedure, abridged: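 VDR-bla cells, 2,000/well; 4 h preincubation 37C; cpd (DMSO) 16 h; LiveBLAzer B/G substrate 2 h RT; fluorescence intensity read.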
Sequence of Vitamin D3 receptor (Homo sapiens) (P11473 whole entry, looked up): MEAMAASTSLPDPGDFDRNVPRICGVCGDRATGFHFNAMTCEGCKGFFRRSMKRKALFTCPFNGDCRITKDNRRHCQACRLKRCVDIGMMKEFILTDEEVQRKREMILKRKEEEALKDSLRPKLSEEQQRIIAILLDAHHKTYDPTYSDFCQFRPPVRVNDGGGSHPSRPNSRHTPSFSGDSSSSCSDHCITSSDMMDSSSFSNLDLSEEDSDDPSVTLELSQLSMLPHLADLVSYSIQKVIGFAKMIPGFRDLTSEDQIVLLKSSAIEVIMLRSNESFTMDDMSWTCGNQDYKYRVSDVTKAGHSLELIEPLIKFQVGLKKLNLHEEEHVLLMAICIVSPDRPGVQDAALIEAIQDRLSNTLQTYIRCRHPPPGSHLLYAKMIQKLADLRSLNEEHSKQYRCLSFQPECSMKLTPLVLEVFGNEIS
Assay [13] shares this target. Kind of assay: qHTS assay to identify small molecule antagonists of the vitamin D receptor (VDR) signaling pathway (AID 743223; active means well fitted inhibition curve with a large enough effect in the signal ratio in the repeat runs, not every such curve was filed as active; the % refers to the signal ratio). In outline: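 VDR-bla cells were plated, incubated 4 h at 37C, then given compound and 1alpha,25-dihydroxyvitamin D3 (3 nM final). After 16 h at 37C, LiveBLAzer B/G FRET substrate was added for 2 h at room temperature and fluorescence read.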

A short description of assay [14]: qHTS assay to identify small molecule agonists of the vitamin D receptor (VDR) signaling pathway - cell viability counter screen (AID 743224). Further: series mostly up to about 63 µM; nearly all actives have a fitted effect of over 50% in size. The procedure, abridged:
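Luminescence from CellTiter-Glo, read after 30 min at room temperature, reports viability of VDR-bla cells treated with compounds for 16 h at 37C in the wells used for the beta-lactamase FRET read.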

In assay [15] the target is Peroxisome proliferator-activated receptor delta (Homo sapiens) (UniProt Q03181). Briefly: qHTS assay to identify small molecule agonists of the peroxisome proliferator-activated receptor delta (PPARd) signaling pathway (AID 743212; calls by dose curve). In outline: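 A PPARd-bla HEK293H line with beta-lactamase under an Upstream Activator Sequence is treated with compounds at 37 C. Substrate loading for 2 h at room temperature precedes the fluorescence measurement.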
Sequence of Peroxisome proliferator-activated receptor delta (Homo sapiens) (Q03181 whole entry, looked up): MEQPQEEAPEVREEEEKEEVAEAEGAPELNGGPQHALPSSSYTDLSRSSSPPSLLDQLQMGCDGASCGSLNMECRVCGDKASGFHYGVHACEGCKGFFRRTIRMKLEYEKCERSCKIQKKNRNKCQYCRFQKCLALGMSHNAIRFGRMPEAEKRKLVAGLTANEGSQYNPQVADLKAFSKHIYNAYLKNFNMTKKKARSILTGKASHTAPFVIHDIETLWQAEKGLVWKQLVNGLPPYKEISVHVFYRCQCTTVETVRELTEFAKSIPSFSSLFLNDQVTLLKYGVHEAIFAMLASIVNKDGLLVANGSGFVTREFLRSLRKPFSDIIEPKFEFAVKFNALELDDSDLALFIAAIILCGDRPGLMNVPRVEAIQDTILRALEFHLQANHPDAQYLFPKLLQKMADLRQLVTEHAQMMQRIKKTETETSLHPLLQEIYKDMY

For assay [16], the target named is Bile acid receptor (Homo sapiens) (UniProt Q96RI1). Kind of assay: qHTS assay to identify small molecule antagonists of the farnesoid-X-receptor (FXR) signaling pathway (AID 743217; active means well fitted inhibition curve with a large enough effect in the signal ratio in the repeat runs, not every such curve was filed as active; the % refers to the signal ratio). The procedure, abridged: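 HEK 293T FXR-UAS-bla, 5000 cells/well; compound + CDCA 50 uM final; 16 h, 37 °C; B/G FRET substrate 2 h RT; fluorescence.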
Sequence of Bile acid receptor (Homo sapiens) (Q96RI1 whole entry, looked up): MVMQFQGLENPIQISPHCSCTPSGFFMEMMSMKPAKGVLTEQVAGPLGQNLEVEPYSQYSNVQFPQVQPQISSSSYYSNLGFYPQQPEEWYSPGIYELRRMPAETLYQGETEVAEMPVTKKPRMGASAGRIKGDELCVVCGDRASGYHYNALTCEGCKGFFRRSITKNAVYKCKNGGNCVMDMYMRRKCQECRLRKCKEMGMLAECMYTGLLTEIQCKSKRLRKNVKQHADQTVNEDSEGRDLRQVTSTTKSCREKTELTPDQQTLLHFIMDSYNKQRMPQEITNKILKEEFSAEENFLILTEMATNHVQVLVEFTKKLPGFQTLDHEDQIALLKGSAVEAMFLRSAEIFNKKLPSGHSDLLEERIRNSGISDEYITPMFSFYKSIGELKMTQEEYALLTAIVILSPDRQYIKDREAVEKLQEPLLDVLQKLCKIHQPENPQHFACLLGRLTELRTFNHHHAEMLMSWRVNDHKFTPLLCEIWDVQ
Assay [17] shares this target. Kind of assay: qHTS assay to identify small molecule agonists of the farnesoid-X-receptor (FXR) signaling pathway (AID 743220; active means well fitted activation curve with a large enough effect in the signal ratio in the repeat runs, not every such curve was filed as active; the % refers to the signal ratio). In outline:
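Beta-lactamase reporter under UAS control in GeneBLAzer FXR HEK 293T cells (5000/well) measured with LiveBLAzer FRET substrate after 2 h at room temperature. Compound exposure lasted 16 h at 37C.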

The nature of assay [18]: qHTS assay for small molecule agonists of the antioxidant response element (ARE) signaling pathway (AID 743202; active means well fitted activation curve with a large enough effect in the signal ratio in the repeat runs, not every such curve was filed as active; the % refers to the signal ratio). The procedure, abridged: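 Compounds delivered in DMSO to ARE-bla HepG2 cells (2,000 cells/well, pre-incubated 5 h) and left 16 h at 37 C. LiveBLAzer B/G FRET substrate then added for 2 h at RT before fluorescence reading.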
For assay [19], the target named is Peroxisome proliferator-activated receptor delta (Homo sapiens) (UniProt Q03181). Briefly: qHTS assay to identify small molecule antagonists of the peroxisome proliferator-activated receptor delta (PPARd) signaling pathway (AID 743215; active means well fitted inhibition curve with a large enough effect in the signal ratio in the repeat runs, not every such curve was filed as active; the % refers to the signal ratio;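 further: cells stimulated with agonist L165041 at 300 nM final during compound exposure; series mostly up to about 62 µM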). In outline: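 Read-out is beta-lactamase FRET fluorescence, measured 2 h after substrate addition at room temperature. Beforehand, UAS-bla HEK293H cells carrying the PPARd reporter were exposed to compounds with L165041 at 300 nM final for 17 h at 37 C.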

Assay [20] addresses Peroxisome proliferator-activated receptor gamma (Homo sapiens) (UniProt P37231). Kind of assay: qHTS assay to identify small molecule agonists of the peroxisome proliferator-activated receptor gamma (PPARg) signaling pathway (AID 743094; active means well fitted activation curve with a large enough effect in the signal ratio in the repeat runs, not every such curve was filed as active; the % refers to the signal ratio). The procedure, abridged: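 Beta-lactamase FRET fluorescence was the read-out after a 1 h room-temperature substrate step, following 17 h compound treatment at 37C of HEK293H cells expressing a UAS-driven bla reporter responsive to PPARg.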

The text below walks through data of PubChem BioAssay (Tox21).

The structures appear in SMILES notation. Records with an inconclusive call do not appear. The source made the active and inactive calls. Unless noted, the call rests on the fitted dose curve; in most records, active means well fitted curve in the direction sought with a large enough effect in the repeat runs; inconclusive means weak or mixed curves; inactive means no such curve, though single readings can be large; an effect the other way counts as inactive or inconclusive.

Take `CC1CN1P(=O)(N1CC1C)N1CC1C` (centres undefined): the Potency entry in assay [1], in [3], in assay [4], in assay [5], in assay [6] and in assay [8] was “inactive” each time. Also, the Potency result in [10] and in assay [14] was “inactive” each time. Besides, the call in assay [2], in [7], in [9], in assay [11], in assay [12] and in [13] was inactive.

For `N#CC(O)c1ccccc1` (centres undefined), the Potency entry in [1], in assay [3], in assay [4], in assay [5], in [6] and in assay [8] was “inactive” in each case. In addition, the Potency entry in assay [16], in assay [10] and in assay [14] was “inactive” each time. In addition, the compound was classed as inactive in assay [2], in assay [7], in assay [15], in [9], in assay [17] and in [11]. Also, in [12], the compound was classed as inactive.

With `C[N+](=O)[O-]`, the Potency result in [1], in assay [3], in [4], in assay [5], in assay [6] and in assay [8] was “inactive” each time. In addition, the Potency result in assay [10] and in assay [14] was “inactive” each time. Moreover, the result in assay [2], in assay [7], in [9], in [11], in assay [12] and in assay [13] was inactive.

On to `O=[N+]([O-])c1cccc2cccnc12`, for which the Potency in assay [1] is 35.3 µM (active). The result in assay [2], in assay [7], in assay [15], in [9], in assay [17] and in assay [11] was inactive. Also, the call in [12] and in assay [13] was inactive. For the same compound, the Potency entry in [3], in assay [5], in assay [6], in [8], in [16] and in assay [14] was “inactive” in each case.

Regarding `COc1ncc(F)c2nc(S(=O)(=O)Nc3c(F)cccc3F)nn12`, the Potency result in assay [1], in [4], in [18], in assay [5], in assay [6] and in [8] was “inactive” each time. Moreover, the Potency entry in assay [10] and in assay [14] was “inactive” in each case. For the same compound, the result in assay [2], in [7], in assay [9] and in assay [11] was inactive.

As to `CC(C)[N+](=O)[O-]`, the Potency result in assay [1], in assay [4], in assay [18], in assay [5], in assay [6] and in assay [8] was “inactive” each time. Also, the Potency result in assay [16], in [10] and in [14] was “inactive” throughout. In addition, the outcome in [2], in [7], in [15], in [9], in assay [19] and in assay [17] was inactive. Also, the call in assay [11], in assay [12] and in assay [13] was inactive.

For the compound `CCOP(=S)(OCC)SCSc1ccc(Cl)cc1`, the Potency result in assay [1], in assay [4], in assay [6], in [8], in assay [16] and in [10] was “inactive” each time. The Potency result in [14] is “inactive”. For the same compound, the call in assay [2], in assay [20], in assay [7], in assay [9], in [19] and in assay [17] was inactive. For the same compound, the compound was called inactive in assay [11] and in assay [12].
